Several values for one entry are separate records, joined by “and”; a condition that tells them apart may be missing. Equal entries are not always repeated. Activity calls are given as the source filed them.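 The calls were made as follows, unless noted: active = normalized viability below 100% at a tested concentration; inactive = the rest.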
Key:
[1] = stimulators of nuclear beta-catenin in C2C12, primary screen, imaging, WNT3A-conditioned medium, mouse C2C12, NPC library (AID 1117326; in the data active = nuclear beta-catenin stimulation mostly above about 4.2%, no sharp cut-off; inactive = mostly below about 10%); settings: stronger effect = higher value
[2] = stimulators of insulin release from INS-1E, primary screen, cell-based, 5 mM glucose, NPC library (AID 1117329;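 active = compound raises insulin release from rat beta cells at 5 mM glucose, no numeric limit stated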); settings: rat INS-1E insulin secretion, at 10 µM, stronger effect = higher value
[3] = growth inhibition of GSK3B-pretreated HCT116 cells – cell-based, CellTiter-Glo, 0.2 to 20 µM (AID 1117336;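 active = compounds lowering colon cancer cell viability after pretreatment blocking the GSK3B kinase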); settings: HCT116 viability after GSK3B inhibitor, at 20 µM, stronger effect = higher value
[4] = inhibition of endothelial tube formation, primary screen, imaging, VEGF stimulated, CD31 staining, tube area, NPC library (AID 1117340;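 active = compound that reduces growth-factor-driven endothelial tube area in a mixed cell culture, no cutoff stated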); settings: VEGF-stimulated ADSC/ECFC co-culture, at 10 µM, stronger effect = higher value
[5] = glucagon-like peptide 1 release enhancers, primary assay, NCI-H716 cell line, NPC library (AID 1117341;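 active = compound raises GLP1 secretion from the human gut endocrine cells, with no numeric limit stated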); settings: NCI-H716 cells, at 10 µM, stronger effect = higher value
[6] = HCT116 colon cancer cell growth inhibition, primary screen, CellTiter-Glo luminescence, NPC library (AID 1117342;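 active = compounds that lower survival of HCT116 colon cancer cells in the luminescence readout, no numeric limit stated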); settings: at 20 µM (top of the series)
[7] = CellTiter-Glo luminescent readout of SW480 viability loss, NPC library primary (AID 1117343;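 active = compounds that lower viability of the colon cancer cells in the luminescence readout, with no numeric limit stated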); settings: CellTiter-Glo luminescence; at 20 µM (top of the series) unless noted
[8] = decreased DLD-1 cellular survival, CellTiter-Glo luminescent readout, NPC compound collection, primary HTS (AID 1117346;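 active = compounds that lower survival of DLD-1 colon cancer cells in the luminescence readout, no cutoff given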); settings: DLD-1 viability, CellTiter-Glo luminescence; at 20 µM (top of the series)
[9] = differential killing of epithelial or mesenchymal cells, primary screen, imaging, PC-3E GFP, TEM4-18 mCherry, co-culture (AID 1345086;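 active = compounds killing one labelled cell type while sparing the other, by normalised counts and ratio limits, not self-fluorescent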;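 as to all read-outs here: cells exposed to compound for 72 h before imaging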;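 as to red/green cell ratio (normalised): normalised mesenchymal count divided by normalised epithelial count so high means epithelial killing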); settings: imaging cell counts, at 1 µM; for red/green cell ratio (normalised): actives lie on both sides, counts scaled to control wells, 1 = unselective
[10] = sensitizers of A549 cells to miR-34 induction, primary screen, imaging, A549 dox-inducible miR-34, nuclei and caspase counts (AID 1347080;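 active = compounds whose cell count with miR-34 switched on is under 0.7 times the count with it off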); settings: A549 miR-34 inducible, Hoechst nuclei count, 48 h
[11] = survival rescue of mitochondrial mutant cells in low glucose, primary screen, MELAS cybrids, Rieske KO mouse fibroblasts, CellTiter-Glo (AID 1508586;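 active = mean z-score across replicates of 1.96 or higher in either the MELAS or the Rieske mutant cell line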;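 also: z relative to plate mean and SD of compound and empty wells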)
[12] = ovarian cancer cell viability with rucaparib, profiling panel, oncology-focused library, rucaparib conditional (AID 1508598); settings: patient-derived ovarian cancer cells, CellTiter-Glo viability, 144 h, stronger effect = lower value
[13] = liver-stage malaria parasite growth inhibition, primary screen, cell-based, HepG2, luciferase luminescence, HepG2 viability (AID 624349; in the data active = parasite load remaining mostly below about 12%, no sharp cut-off; inactive = mostly above about 10%;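 also: 100% = mean of DMSO negative control wells on the same plate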); settings: P. berghei liver stage in HepG2, luciferase luminescence, concentration not given here; parasite load remaining: stronger effect = lower value; viability: measured here: HepG2 viability without parasites
[14] = biological target: NAD(+) hydrolase SARM1 (Homo sapiens) (UniProt Q6SZW1); experiment: SARM1 TIR NADase inhibitors, cell lysate, NAD-Glo luminescence (AID 1508614;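 active = compound whose remaining NAD level is above about 45 nM, limit read from the data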;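 also: higher remaining NAD means stronger inhibition of SARM1 NADase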); settings: SAM-TIR HEK293T lysate NADase, at 1 µM, stronger effect = higher value
Chain of NAD(+) hydrolase SARM1 (Homo sapiens) (Q6SZW1 whole entry, looked up): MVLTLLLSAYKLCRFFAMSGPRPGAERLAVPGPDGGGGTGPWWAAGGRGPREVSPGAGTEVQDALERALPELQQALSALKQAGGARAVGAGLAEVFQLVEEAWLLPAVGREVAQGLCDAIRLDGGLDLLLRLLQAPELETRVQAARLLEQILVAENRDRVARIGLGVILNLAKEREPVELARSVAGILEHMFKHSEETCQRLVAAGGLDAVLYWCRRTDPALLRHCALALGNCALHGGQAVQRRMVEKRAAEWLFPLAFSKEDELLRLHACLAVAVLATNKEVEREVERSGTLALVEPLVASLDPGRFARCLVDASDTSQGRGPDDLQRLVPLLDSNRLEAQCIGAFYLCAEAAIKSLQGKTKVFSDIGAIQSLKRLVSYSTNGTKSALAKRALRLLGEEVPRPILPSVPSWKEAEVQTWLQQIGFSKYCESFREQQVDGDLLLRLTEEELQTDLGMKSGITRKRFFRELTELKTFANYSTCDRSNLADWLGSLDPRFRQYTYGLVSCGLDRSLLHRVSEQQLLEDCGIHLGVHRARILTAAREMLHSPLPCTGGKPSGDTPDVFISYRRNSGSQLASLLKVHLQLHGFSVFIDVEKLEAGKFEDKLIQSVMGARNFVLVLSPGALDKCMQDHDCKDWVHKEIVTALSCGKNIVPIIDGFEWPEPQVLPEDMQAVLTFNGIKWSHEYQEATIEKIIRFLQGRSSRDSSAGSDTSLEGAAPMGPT

[15] = measured here: epithelial PC-3E GFP cell survival
[16] = measured here: mesenchymal TEM4-18 mCherry cell survival
[17] = stronger effect = lower value, cell number ratio, induced over uninduced
[18] = measured here: relative caspase fold change +Dox/-Dox
[19] = measured here: total cells with miR-34 induction, stronger effect = lower value
[20] = measured here: total cells without miR-34 induction

COc1cc2ncnc(Nc3ccc(F)c(Cl)c3)c2cc1OCCCN1CCOCC1
nuclear beta-catenin stimulation ([1]; at 10 µM): 78.2% (active)
nuclear beta-catenin stimulation ([1]; stimulation, at 2 µM): 2.5%
insulin secretion stimulation [2]: 0.7% (inactive)
viability decrease [3]: 44.5% (inactive)
tube area decrease [4]: 65.5% (active)
GLP1 secretion stimulation [5]: -2.9% (inactive)
inhibition of viability [6]: 98.7% (active)
viability decrease (inhibition) [7]: 101% (active)
viability decrease (inhibition) [8]: 98.1% (active)
red/green cell ratio (normalised) [9]: 1.15 (inactive)
normalised cell number [9, 15]: 0.79
normalised cell number [9, 16]: 0.91
fold change [10, 17]: 0.786 (inactive) and 0.938 (inactive) and 0.793 (inactive)
fold change [10, 18]: 1.64 and 1.38 and 1.39
cell count [10, 19]: 4800 and 6990 and 6580
cell count [10, 20]: 6110 and 7460 and 8300
z-score ([11]; MELAS cybrid survival, CellTiter-Glo 48 h, stronger effect = higher value): -0.609 (inactive) and 0.334 and 0.781 (inactive)
z-score ([11]; Rieske KO mouse fibroblast survival, CellTiter-Glo 72 h): -0.845 and 2.09 and 1.88
viability ([12]; at 0.000305 µM, OCI-C5x cells, with rucaparib 10 µM, 100% = cells with rucaparib alone): 94.6% (active)
viability ([12]; at 0.000305 µM, OCI-C5x cells, without rucaparib): 94.5% (active)
viability ([12]; at 0.000305 µM, OCI-P5x cells, with rucaparib 20 µM, 100% = cells with rucaparib alone): 100% (inactive)
viability ([12]; at 0.000305 µM, OCI-P5x cells, without rucaparib): 100% (inactive)
viability ([12]; at 0.00122 µM, OCI-C5x cells, with rucaparib 10 µM, 100% = cells with rucaparib alone): 98.1% (active)
viability ([12]; at 0.00122 µM, OCI-C5x cells, without rucaparib): 93.8% (active)
viability ([12]; at 0.00122 µM, OCI-P5x cells, with rucaparib 20 µM, 100% = cells with rucaparib alone): 106% (inactive)
viability ([12]; at 0.00122 µM, OCI-P5x cells, without rucaparib): 100% (inactive)
viability ([12]; at 0.00488 µM, OCI-C5x cells, with rucaparib 10 µM, 100% = cells with rucaparib alone): 95.1% (active)
viability ([12]; at 0.00488 µM, OCI-C5x cells, without rucaparib): 102% (inactive)
viability ([12]; at 0.00488 µM, OCI-P5x cells, with rucaparib 20 µM, 100% = cells with rucaparib alone): 95.6% (active)
viability ([12]; at 0.00488 µM, OCI-P5x cells, without rucaparib): 100% (inactive)
viability ([12]; at 0.0195 µM, OCI-C5x cells, with rucaparib 10 µM, 100% = cells with rucaparib alone): 109% (inactive)
viability ([12]; at 0.0195 µM, OCI-C5x cells, without rucaparib): 98% (active)
viability ([12]; at 0.0195 µM, OCI-P5x cells, with rucaparib 20 µM, 100% = cells with rucaparib alone): 98.7% (active)
viability ([12]; at 0.0195 µM, OCI-P5x cells, without rucaparib): 96.3% (active)
viability ([12]; at 0.0781 µM, OCI-C5x cells, with rucaparib 10 µM, 100% = cells with rucaparib alone): 101% (inactive)
viability ([12]; at 0.0781 µM, OCI-C5x cells, without rucaparib): 92% (active)
viability ([12]; at 0.0781 µM, OCI-P5x cells, with rucaparib 20 µM, 100% = cells with rucaparib alone): 98.6% (active)
viability ([12]; at 0.0781 µM, OCI-P5x cells, without rucaparib): 100% (active)
viability ([12]; at 0.313 µM, OCI-C5x cells, with rucaparib 10 µM, 100% = cells with rucaparib alone): 101% (inactive)
viability ([12]; at 0.313 µM, OCI-C5x cells, without rucaparib): 99.7% (active)
viability ([12]; at 0.313 µM, OCI-P5x cells, with rucaparib 20 µM, 100% = cells with rucaparib alone): 88.2% (active)
viability ([12]; at 0.313 µM, OCI-P5x cells, without rucaparib): 101% (inactive)
viability ([12]; at 1.25 µM, OCI-C5x cells, with rucaparib 10 µM, 100% = cells with rucaparib alone): 103% (inactive)
viability ([12]; at 1.25 µM, OCI-C5x cells, without rucaparib): 94.5% (active)
viability ([12]; at 1.25 µM, OCI-P5x cells, with rucaparib 20 µM, 100% = cells with rucaparib alone): 98.4% (active)
viability ([12]; at 1.25 µM, OCI-P5x cells, without rucaparib): 97.2% (active)
viability ([12]; at 5 µM, OCI-C5x cells, with rucaparib 10 µM, 100% = cells with rucaparib alone): 56.7% (active)
viability ([12]; at 5 µM, OCI-C5x cells, without rucaparib): 72% (active)
viability ([12]; at 5 µM, OCI-P5x cells, with rucaparib 20 µM, 100% = cells with rucaparib alone): 86.8% (active)
viability ([12]; at 5 µM, OCI-P5x cells, without rucaparib): 99.3% (active)

CCCCCCCCCCCCCCCCCCCCCCO
parasite load remaining [13]: 85.5% (inactive)
viability [13]: 109%
nuclear beta-catenin stimulation ([1]; at 10 µM): 3.4% (inactive)
nuclear beta-catenin stimulation ([1]; stimulation, at 2 µM): 2.9%
insulin secretion stimulation [2]: -2.5% (inactive)
viability decrease [3]: -7.2% (inactive)
tube area decrease [4]: -8.1% (inactive)
GLP1 secretion stimulation [5]: 1.1% (inactive)
inhibition of viability [6]: -36.7% (inactive)
viability decrease (inhibition) [7]: 16.6% (inactive)
viability decrease (inhibition) [8]: 7.8% (inactive)
red/green cell ratio (normalised) [9]: 1.1 (inactive)
normalised cell number [9, 15]: 0.99
normalised cell number [9, 16]: 1.09
fold change [10, 17]: 0.841 (inactive)
fold change [10, 18]: 5.17
cell count [10, 19]: 10500
cell count [10, 20]: 12500
remaining NAD [14]: 10 nM (inactive)
